40 compounds from PubChem BioAssay (NCI) can be followed below.

About 83,000 compounds went through this panel and 20% of them were active in at least one assay; those are over-represented in the sample as a whole.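 Results are percent growth after 48 hours of single-concentration exposure. 100 means growth as in untreated cells, lower positive values show inhibition; negative values down to -100 show cell death.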 Values without a mark were called inactive. Calls of active or inactive are those of the source.

In this assay the test system is HCT-116 colon. Kind of assay: NCI-60 one-dose screen, 48 h (100 = growth as untreated, 0 = no growth, -100 = all killed). Particulars: 10 µM unless noted. As to the method:
Growth inhibition of the HCT-116 human tumor cell line is measured as a screen for anti-cancer activity. Cells are grown in 96 well plates and exposed to the test compound for 48 hours. Compounds are tested at a single concentration, which is 10^-5 M for most compounds. The reported endpoint is percent growth (GI% or GIPRCNT), where numbers from 0 - 100% represent growth inhibition, and numbers from -100% - 0 represent cell death. For example, a value of 40 represents 60% growth inhibition. A value of 0 means no net growth occurred over the course of the experiment. A value of -40 indicates 40% of cells at the beginning of the experiment died by the end of the experiment. A value of -100 means all cells are dead at the end of the experiment.
NCI-60 Human Tumor Cell Lines Screen was performed using the standard one-dose NCI protocol, which is described in more detail at https://dtp.cancer.gov/discovery_development/nci-60/default.htm.
Compounds with GIPRCNT values below 10 were considered active. Activity score was based on GIPRCNT using the following formula: […]
Score is 0 for GIPRCNT values of 100 or above, 50 for GIPRCNT values of 0, and 100 for GIPRCNT values of -100.
On to `COc1cc(CCn2nnc3c(NCCCCO)ncnc32)cc(OC)c1`, for which the growth was 97.7%.

With `C#CCN1C(=O)/C(=c2\sc3n(c2=O)NC2C(N=3)N(CC)C(=O)N2CC)c2ccccc21` (stereo not given), the growth is 27%. With `COC(=O)CCCCN=Cc1c(O)c(O)c(C(C)C)c2cc(C)c(-c3c(C)cc4c(C(C)C)c(O)c(O)c(C=NCCCCC(=O)OC)c4c3O)c(O)c12`, the growth is 14.9%.

For the compound `c1ccn2nnnc2c1`, the growth was 87.5%.

As to `CC(=O)Oc1cccc(OC(C)=O)c1OC(C)=O`, the growth is 89.5%. Next, `Clc1cccc(Cl)c1Cn1c(-c2cncs2)nc2ccccc21`: 78.8%; `O=C(c1ccccc1)C(Cl)C(Cl)c1ccccc1` (stereo not given): 7.77% (active). Next, `CCSc1nnc(NC(=O)Cc2ccc(Cl)cc2)s1`: 105%; `Cc1ccc(Oc2nc3ccccc3cc2-c2nnc(Cn3c(COc4ccccc4)nc4ccccc43)o2)cc1`: -2.01% (active). As for `COc1ccc(/C=c2\sc3n(c2=O)C2C(NN=3)N(C)C(=O)N2C)cc1` (stereo not given), the figure is 22.5%.

With `O=C(O)c1cn(C2CC2)c2cc(N3CCN(S(=O)(=O)c4ccc(Cl)c(Cl)c4)CC3)c(F)cc2c1=O`, the growth is 3.95% (active).

`O=C(O)c1ccc(-n2cc(CNc3ccc(C(F)(F)F)cc3)c(-c3ccccc3)n2)cc1`: the growth is 101%. As for `CSc1nc(-c2cc3ccccc3o2)cc(-c2ccc(Cl)cc2)c1C#N`, the figure is 58.8%; as for `Cc1oc2nc[nH]c(=O)c2c1C(=O)/C=C/c1ccc(Cl)cc1`, 13.7%. On to `COc1cc(OC)c(C(=O)/C=C/c2ccc(C(F)(F)F)cc2)c(OC)c1`, for which the growth is 20.4%. For the compound `Cc1ccc(S(=O)(=O)OCC(=O)Nc2ccc(C(=O)O)c(O)c2)cc1`, the growth was 96.2%.

Consider `CC/C(=C(\c1ccc(O)cc1)c1ccc(OCCN(C)CCN(C)C(=O)CCC(=O)c2c(C)[nH]c(/C=C3\N=C(c4ccc[nH]4)C=C3OC)c2C)cc1)c1ccccc1`, for which the growth is 65.2%. As for `COc1ccc2c(c1)NC(=O)CN2c1nc(NC2CC2)nc2ccccc12`, the figure is 0.461% (active); as for `COc1ccc2c(c1)NC(=O)CN2c1nc(C)nc2ccccc12`, 0.468% (active). Next, `Cc1ccc(S(=O)(=O)OC2COCOC2C(OS(=O)(=O)c2ccc(C)cc2)C2OCOCC2OS(=O)(=O)c2ccc(C)cc2)cc1` (stereo not given): 105%; `CCCCC[C@@H]1Cc2cc(O)c(C(=O)O)c3c2[C@H](C[C@@]2(CCCO2)O3)O1`: 100%; `C[C@]12CC[C@@H]3c4cc(O)c(O)cc4CC[C@H]3[C@@H]1CC[C@@H]2O`: 37.9%. For `COc1cc(-c2n[nH]nc2-c2ccc3c(c2)OCCO3)cc(OC)c1OC`, the growth is 8.07% (active). Next, `CC(=O)C1CCC(C)=CC1=O` (stereo not given): 103%; `O=c1cc(C2NCCc3c2[nH]c2ccccc32)c2c(ccc3ccccc32)o1` (stereo not given): 42%.

On to `C=CCOc1cccc(/C=C/C(=O)c2sc(Nc3cccnc3)nc2C)c1`, for which the growth was 20.3%. On to `COC(=O)CC/C(C)=N\Nc1ccc([N+](=O)[O-])cc1`, for which the growth was 54.1%. As for `O=S(=O)(NCCCNc1nccc(-c2c(-c3ccccc3)nc3sccn23)n1)c1ccc(F)cc1`, the figure is 25.9%; as for `COc1ccc(/C=C/C(=O)/C=C/c2cc3ccc(Cl)cc3[nH]c2=O)cc1`, -50.8% (active). Turning to `O=C(N/N=C/c1c(Cl)cccc1Cl)c1ccccc1Nc1ccnc(C(F)(F)F)c1`, the growth is 64.9%.

Consider `Nc1nc(N)c2nc(CNc3ccc(C(=O)CC(CCC(=O)O)C(=O)O)cc3)cnc2n1` (stereo not given), for which the growth was 21.6%.

For `CCN(CC)CCCC(C)N=c1cc(Nc2cc(=NC(C)CCCN(CC)CC)c3cc(OC)ccc3o2)oc2ccc(OC)cc12` (stereo not given), the growth is -21.2% (active). Turning to `CC(=O)OC[Si](C)(C)c1ccccc1`, the growth was 99.9%. Consider `COC1=CC(c2ccc[nH]2)=N/C1=C\c1[nH]c(C)c(CCCn2cc(CCCCCCCCC[C@@H]3Cc4cc(O)ccc4C4CC[C@]5(C)[C@@H](O)CC[C@H]5C43)nn2)c1C` (stereo not given in full), for which the growth is 37.3%. Next, `CN(C)C1CCC(NC2=CC(=O)C=CC2=O)CC1` (stereo not given): 5.98% (active); `Cn1cc(C=O)c2ccccc21`: 102%. As for `COC(=O)CCCCCCN=Cc1c(O)c(O)c(C(C)C)c2cc(C)c(-c3c(C)cc4c(C(C)C)c(O)c(O)c(C=NCCCCCCC(=O)OC)c4c3O)c(O)c12`, the figure is 8.17% (active); as for `COc1ncc(-c2ccc3ncnc(Nc4cccc(Cl)c4)c3c2)cc1NS(=O)(=O)CCN1CCOCC1`, 29.7%; as for `CC(Br)C(O)c1cc2c(cc1Br)OCO2` (stereo not given), 101%. Take `O=S(=O)(NCCCNc1nccc(-c2c(-c3ccc(O)cc3)nc3sccn23)n1)c1ccc(F)cc1`: the growth was -40% (active).
